# Assay results reported in ChEMBL document CHEMBL5606458, “ASAP - ZIKV NS2B-NS3 protease fluorescence single point” (2024).
# About 160 (5.9%) of roughly 2,700 compounds showed an effect of 50% or more. For the sample, strong results were picked, then their nearest neighbours and some compounds at random.
# Biological target: Nonstructural protein 3 (Zika virus) (UniProt A0A024AXB9)
# Sequence (A0A024AXB9 as listed by the source): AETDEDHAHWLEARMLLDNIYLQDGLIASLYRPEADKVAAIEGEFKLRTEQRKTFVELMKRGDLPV
smiles,measurement,setting,value
CC(C)(C)OC(=O)Cn1ccnc(N2CC[C@@H](CO)C2)c1=O,inhibition,"PRVABC59, Concentration 49.5 uM, Number of replicates 2.0, Standard deviation 1.325865675699347 %",11.6%
same,inhibition,"PRVABC59, Concentration 99.01 uM, Number of replicates 2.0, Standard deviation 1.7656333109073532 %",22.2%
same,inhibition,"PRVABC59, Concentration 198.0 uM, Number of replicates 2.0, Standard deviation 1.622873505631253 %",37.1%
O=C(O)c1cc(Cl)ccc1NS(=O)(=O)c1ccc(Br)cc1,inhibition,"PRVABC59, Concentration 49.5 uM, Number of replicates 2.0, Standard deviation 0.7950601733582335 %",7.77%
same,inhibition,"PRVABC59, Concentration 99.01 uM, Number of replicates 2.0, Standard deviation 0.4216229111618842 %",14.7%
same,inhibition,"PRVABC59, Concentration 198.0 uM, Number of replicates 2.0, Standard deviation 0.3312742292956271 %",24.5%
CCn1ccnc(N2CC[C@H](c3ccc(C#N)cc3)C2)c1=O,inhibition,"PRVABC59, Concentration 49.5 uM, Number of replicates 2.0, Standard deviation 3.318813799365356 %",8.78%
same,inhibition,"PRVABC59, Concentration 99.01 uM, Number of replicates 2.0, Standard deviation 2.601162551030959 %",17.7%
same,inhibition,"PRVABC59, Concentration 198.0 uM, Number of replicates 2.0, Standard deviation 2.251403725502818 %",31.6%
CCn1ccnc(N2CC[C@H](C3CCOCC3)C2)c1=O,inhibition,"PRVABC59, Concentration 50.0 uM, Number of replicates 2.0, Standard deviation 1.8994947363510455 %",7.04%
same,inhibition,"PRVABC59, Concentration 100.0 uM, Number of replicates 2.0, Standard deviation 0.728011618047951 %",14.4%
same,inhibition,"PRVABC59, Concentration 200.0 uM, Number of replicates 2.0, Standard deviation 0.3716947428915149 %",27.3%
N[C@H]1C[C@H](CNC(=O)[C@@H](NC(=O)OCc2ccccc2)c2ccc(OCc3ccccc3)cc2)C1,inhibition,"PRVABC59, Concentration 49.5 uM, Number of replicates 2.0, Standard deviation 3.7963377615811797 %",3.96%
same,inhibition,"PRVABC59, Concentration 99.01 uM, Number of replicates 2.0, Standard deviation 2.5827561793492815 %",42.9%
same,inhibition,"PRVABC59, Concentration 198.0 uM, Number of replicates 2.0, Standard deviation 1.1643103990361166 %",82.5%
O=Cc1ccc(N2CCC(C(=O)N3C[C@@H]4C[C@H](C3)c3cccc(=O)n3C4)CC2)cc1,inhibition,"PRVABC59, Concentration 50.0 uM, Number of replicates 1.0",21.2%
CC(C)Oc1cc(COc2cccnc2F)nc(N2CCNCC2)n1,inhibition,"PRVABC59, Concentration 49.5 uM, Number of replicates 2.0, Standard deviation 2.4105168451759336 %",4.13%
same,inhibition,"PRVABC59, Concentration 99.01 uM, Number of replicates 2.0, Standard deviation 2.7698794201931607 %",16.6%
same,inhibition,"PRVABC59, Concentration 198.0 uM, Number of replicates 2.0, Standard deviation 3.834837221821941 %",38.4%
COc1cc(C(=O)Nc2cnc3ccccc3c2)nc(N2CCNCC2)n1,inhibition,"PRVABC59, Concentration 49.5 uM, Number of replicates 2.0, Standard deviation 31.670721297793175 %",46.6%
same,inhibition,"PRVABC59, Concentration 99.01 uM, Number of replicates 2.0, Standard deviation 1.978331259427643 %",52.6%
same,inhibition,"PRVABC59, Concentration 198.0 uM, Number of replicates 2.0, Standard deviation 3.25586764970173 %",44.4%
COC(=O)c1cncc(OCc2cc(OC)nc(N3CCNCC3)n2)c1,inhibition,"PRVABC59, Concentration 49.5 uM, Number of replicates 2.0, Standard deviation 0.44537620063304795 %",8.58%
same,inhibition,"PRVABC59, Concentration 99.01 uM, Number of replicates 2.0, Standard deviation 1.920430256118165 %",19.8%
same,inhibition,"PRVABC59, Concentration 198.0 uM, Number of replicates 2.0, Standard deviation 1.464841031153957 %",42.9%
COc1cc(COc2cncc3ccccc23)nc(N2CCNCC2)n1,inhibition,"PRVABC59, Concentration 49.5 uM, Number of replicates 2.0, Standard deviation 3.6633197788698872 %",18.2%
same,inhibition,"PRVABC59, Concentration 99.01 uM, Number of replicates 2.0, Standard deviation 8.620902514901289 %",33.6%
same,inhibition,"PRVABC59, Concentration 198.0 uM, Number of replicates 2.0, Standard deviation 2.631600667850739 %",48.9%
CCCC[C@H](NC(C)=O)C(=O)N[C@H](C(=O)NCc1ccc(CN)cc1)c1ccccc1,inhibition,"PRVABC59, Concentration 49.5 uM, Number of replicates 2.0, Standard deviation 2.0326302034025616 %",1.09%
same,inhibition,"PRVABC59, Concentration 99.01 uM, Number of replicates 2.0, Standard deviation 38.99982941752366 %",27.9%
same,inhibition,"PRVABC59, Concentration 198.0 uM, Number of replicates 2.0, Standard deviation 3.137845684278008 %",79.1%
CCCC[C@H](NC(C)=O)C(=O)N[C@H](C(=O)NCc1ccc(CN)cc1)c1ccc(OCc2ccccc2)cc1,inhibition,"PRVABC59, Concentration 49.5 uM, Number of replicates 2.0, Standard deviation 3.0246149725930045 %",4.96%
same,inhibition,"PRVABC59, Concentration 99.01 uM, Number of replicates 2.0, Standard deviation 5.4426160865401085 %",91.7%
same,inhibition,"PRVABC59, Concentration 198.0 uM, Number of replicates 2.0, Standard deviation 0.23672907001683724 %",97.8%
CCCC[C@H](NC(C)=O)C(=O)N[C@H](C(=O)NCc1ccc(C(N)=O)cc1)c1ccc(OCc2ccccc2)cc1,inhibition,"PRVABC59, Concentration 49.5 uM, Number of replicates 2.0, Standard deviation 2.8803277655268693 %",26.6%
same,inhibition,"PRVABC59, Concentration 99.01 uM, Number of replicates 2.0, Standard deviation 0.054514419737930774 %",98.6%
same,inhibition,"PRVABC59, Concentration 198.0 uM, Number of replicates 2.0, Standard deviation 0.07632018763310308 %",99.1%
CCCCCC(=O)N[C@H](C(=O)NCc1cccc(CN)c1)C1CCCCC1,inhibition,"PRVABC59, Concentration 49.5 uM, Number of replicates 2.0, Standard deviation 0.08302069360936502 %",-2.7%
same,inhibition,"PRVABC59, Concentration 99.01 uM, Number of replicates 2.0, Standard deviation 0.655862366837183 %",-1.9%
same,inhibition,"PRVABC59, Concentration 198.0 uM, Number of replicates 2.0, Standard deviation 0.31962821211509684 %",41.3%
CCCC[C@H](NC(C)=O)C(=O)N[C@H](C(=O)Nc1ccc(C(N)=O)cc1)c1ccc(OCc2ccccc2)cc1,inhibition,"PRVABC59, Concentration 49.5 uM, Number of replicates 2.0, Standard deviation 1.0117053428289626 %",-1.83%
same,inhibition,"PRVABC59, Concentration 99.01 uM, Number of replicates 2.0, Standard deviation 0.9364545471831264 %",1.23%
same,inhibition,"PRVABC59, Concentration 198.0 uM, Number of replicates 2.0, Standard deviation 0.5455676889131452 %",17.7%
CCCC[C@H](NC(C)=O)C(=O)N[C@@H](C(=O)NCc1ccc(C(N)=O)cc1)c1ccc(OCc2ccccc2)cc1,inhibition,"PRVABC59, Concentration 49.5 uM, Number of replicates 2.0, Standard deviation 1.682765526064386 %",-0.555%
same,inhibition,"PRVABC59, Concentration 99.01 uM, Number of replicates 2.0, Standard deviation 1.8317792493099265 %",2.22%
same,inhibition,"PRVABC59, Concentration 198.0 uM, Number of replicates 2.0, Standard deviation 1.8535860287294632 %",8.29%
COc1ccc2nc(C(F)(F)F)nc(N3CCN(c4ccc(N)nc4)CC3)c2c1,inhibition,"PRVABC59, Concentration 49.5 uM, Number of replicates 2.0, Standard deviation 0.8584962379889504 %",14.4%
same,inhibition,"PRVABC59, Concentration 99.01 uM, Number of replicates 2.0, Standard deviation 2.1800251715639205 %",28%
same,inhibition,"PRVABC59, Concentration 198.0 uM, Number of replicates 2.0, Standard deviation 1.6255789961308644 %",43.6%
CC(C)(CO)CN1CC[C@H](c2c[nH]c3ccccc23)C1,inhibition,"PRVABC59, Concentration 49.5 uM, Number of replicates 2.0, Standard deviation 3.1209329969075563 %",6.14%
same,inhibition,"PRVABC59, Concentration 99.01 uM, Number of replicates 2.0, Standard deviation 4.254828207009483 %",11.2%
same,inhibition,"PRVABC59, Concentration 198.0 uM, Number of replicates 2.0, Standard deviation 3.604090306895346 %",18.1%
